Measured values published in paper PMC12864922, “TDP-43 directly inhibits mRNA accumulation in neurites through modulation of mRNA stability”.
Whole data set: some 9,900 sequences, median “r (bound/input frequency ratio)” near 0.7, cut for the highest 2% near 6.5. Many of the other results were omitted from the sample, so the highest values are more common in it than they were.

B1: ENSMUSG00000028439.351|Fam219a (ssRNA)
RNA: GGGAGUUCUACAGUCCGACGAUCGCUUCGAUAUCCGCAUGCUACCCCCCACCGCAUCCCCACUGGGCUCUUUGACUCACCCUUCUAGAACAUGGGUGCCUCCUCUCUUUAGACUGCUGCCUUUGCCUCUGACUUCCUGUGGGAUUGAGAGCCAAGGGCCAGUGCCCUUGUGAGCGCACUAGUUCCGAAGCAGGCAAGGGCAUUAGGUGGUAUAUACAUAGCGGGUAGGGGUAGGAAGCUGGCAGCCUGCAGCUUCCAAGUCCAAGGAGAGCACACAGUUCCCUCCUUCCCUGCCUGGAAGUUGCUCUUGCGGUCGCACUAGUGUGGAAUUCUCGGGUGUCAAGG
B2: ENSMUSG00000061578.187|Ksr2 (ssRNA)
RNA: GGGAGUUCUACAGUCCGACGAUCGCUUCGAUAUCCGCAUGCUAUUGUGCACACUCAGCACCCCAUCUUCCAAGCCUUUCUUCAUCCCCCACCUUCUUUUGGGAAGGGGUGGCACAGAGUGAAUGGGAAGGAGAGCCCUGAGGUCACUGGUCCACAUGCCCAAAGCCAUGCCCCCCAGUGAUCAGACCUGACACAAGAGGCAAAGCUGUCCCUAAGCAGAGAAUUAGCAGGGUUAGCCAGACAGCAAAAUCCAUGUAAACAUACAAAACCACCCCCCCUUUUUGAGUGGCCCUAUUGGAUGUACCUCUUGCGGUCGCACUAGUGUGGAAUUCUCGGGUGUCAAGG
B3: ENSMUSG00000029028.21|Lrrc47 (ssRNA)
RNA: GGGAGUUCUACAGUCCGACGAUCGCUUCGAUAUCCGCAUGCUAUGUGCUGUAGGUGUCUGUGUGGGUGUGGGUGUGCUGUAGGUGUCUGUGUGGGUGUGGGUGUGCUAUAGGUAUCUGUGGGUGUGCUGUAGGUGUCUGUGUGGGUGUGCUGUAGGUGUCUGUGUAGGUGUGGGUGUGCUGUAGGUGUCUGUGUGGGUGUGCUAGGUGUCUGUAUAGGUGUGGGUGUGCUGUAGAUGUCUGUGUAGGUAUGGGUGUGCUGUAGAUCUUUGUAGGUGUAGGUAUGCUGUAGGUAUCUGGGUGUGCUCUUGCGGUCGCACUAGUGUGGAAUUCUCGGGUGUCAAGG
B4: ENSMUSG00000029028.66|Lrrc47 (ssRNA)
RNA: GGGAGUUCUACAGUCCGACGAUCGCUUCGAUAUCCGCAUGCUAAGAUGUCUGUGUAGGUGUGGAUAUGCUGUAGGUAUCUGGGUGUGCUGUAGGUGUCUGUGUGGGUGUGGGUGUGCUGUGGGUGUCUGUGUGGGUGUGCUGUAGGUGUCUGUAGGUGUGGGUAUGCUGCAGGUGUGGGUGUGCUGUAGAUCUCUAUAGGUGUGGGUGUGCUGUAGGGGUCUGUGUGGGUAUAGGUGUGGGUGUGCUGUAGAUUCUGUGUAACUGGUUCUUUGCUGUUUCUCUGGGUGUUUUAAGGUGUCUGCCUCUUGCGGUCGCACUAGUGUGGAAUUCUCGGGUGUCAAGG
B5: ENSMUSG00000029028.68|Lrrc47 (ssRNA)
RNA: GGGAGUUCUACAGUCCGACGAUCGCUUCGAUAUCCGCAUGCUAAGGUGUGGAUAUGCUGUAGGUAUCUGGGUGUGCUGUAGGUGUCUGUGUGGGUGUGGGUGUGCUGUGGGUGUCUGUGUGGGUGUGCUGUAGGUGUCUGUAGGUGUGGGUAUGCUGCAGGUGUGGGUGUGCUGUAGAUCUCUAUAGGUGUGGGUGUGCUGUAGGGGUCUGUGUGGGUAUAGGUGUGGGUGUGCUGUAGAUUCUGUGUAACUGGUUCUUUGCUGUUUCUCUGGGUGUUUUAAGGUGUCUGCUUUUGUCCAGGUCUCUUGCGGUCGCACUAGUGUGGAAUUCUCGGGUGUCAAGG
B6: ENSMUSG00000029028.19|Lrrc47 (ssRNA)
RNA: GGGAGUUCUACAGUCCGACGAUCGCUUCGAUAUCCGCAUGCUAUGUAGGUGUGGGUGUGCUGUAGGUGUCUGUGUGGGUGUGGGUGUGCUGUAGGUGUCUGUGUGGGUGUGGGUGUGCUAUAGGUAUCUGUGGGUGUGCUGUAGGUGUCUGUGUGGGUGUGCUGUAGGUGUCUGUGUAGGUGUGGGUGUGCUGUAGGUGUCUGUGUGGGUGUGCUAGGUGUCUGUAUAGGUGUGGGUGUGCUGUAGAUGUCUGUGUAGGUAUGGGUGUGCUGUAGAUCUUUGUAGGUGUAGGUAUGCUGUAGGCUCUUGCGGUCGCACUAGUGUGGAAUUCUCGGGUGUCAAGG
B7: ENSMUSG00000029028.67|Lrrc47 (ssRNA)
RNA: GGGAGUUCUACAGUCCGACGAUCGCUUCGAUAUCCGCAUGCUACUGUGUAGGUGUGGAUAUGCUGUAGGUAUCUGGGUGUGCUGUAGGUGUCUGUGUGGGUGUGGGUGUGCUGUGGGUGUCUGUGUGGGUGUGCUGUAGGUGUCUGUAGGUGUGGGUAUGCUGCAGGUGUGGGUGUGCUGUAGAUCUCUAUAGGUGUGGGUGUGCUGUAGGGGUCUGUGUGGGUAUAGGUGUGGGUGUGCUGUAGAUUCUGUGUAACUGGUUCUUUGCUGUUUCUCUGGGUGUUUUAAGGUGUCUGCUUUUGUCUCUUGCGGUCGCACUAGUGUGGAAUUCUCGGGUGUCAAGG
B8: ENSMUSG00000029028.38|Lrrc47 (ssRNA)
RNA: GGGAGUUCUACAGUCCGACGAUCGCUUCGAUAUCCGCAUGCUAUGUGCUGUAGGUGUCUGUGUAGGUGUGGGUGUGCUGUAGGUGUCUGUGUGGGUGUGCUAGGUGUCUGUAUAGGUGUGGGUGUGCUGUAGAUGUCUGUGUAGGUAUGGGUGUGCUGUAGAUCUUUGUAGGUGUAGGUAUGCUGUAGGUAUCUGGGUGUGGGUAUGCUGUAGAUGUCUGUGUAGGUGUGGAUAUGCUGUAGGUAUCUGGGUGUGCUGUAGGUGUCUGUGUGGGUGUGGGUGUGCUGUGGGUGUCUGUGUGGGCUCUUGCGGUCGCACUAGUGUGGAAUUCUCGGGUGUCAAGG
B9: ENSMUSG00000029028.28|Lrrc47 (ssRNA)
RNA: GGGAGUUCUACAGUCCGACGAUCGCUUCGAUAUCCGCAUGCUAUCUGUGUGGGUGUGGGUGUGCUAUAGGUAUCUGUGGGUGUGCUGUAGGUGUCUGUGUGGGUGUGCUGUAGGUGUCUGUGUAGGUGUGGGUGUGCUGUAGGUGUCUGUGUGGGUGUGCUAGGUGUCUGUAUAGGUGUGGGUGUGCUGUAGAUGUCUGUGUAGGUAUGGGUGUGCUGUAGAUCUUUGUAGGUGUAGGUAUGCUGUAGGUAUCUGGGUGUGGGUAUGCUGUAGAUGUCUGUGUAGGUGUGGAUAUGCUGUAGGCUCUUGCGGUCGCACUAGUGUGGAAUUCUCGGGUGUCAAGG
B10: ENSMUSG00000029028.44|Lrrc47 (ssRNA)
RNA: GGGAGUUCUACAGUCCGACGAUCGCUUCGAUAUCCGCAUGCUAUAGGUGUCUGUGUGGGUGUGCUAGGUGUCUGUAUAGGUGUGGGUGUGCUGUAGAUGUCUGUGUAGGUAUGGGUGUGCUGUAGAUCUUUGUAGGUGUAGGUAUGCUGUAGGUAUCUGGGUGUGGGUAUGCUGUAGAUGUCUGUGUAGGUGUGGAUAUGCUGUAGGUAUCUGGGUGUGCUGUAGGUGUCUGUGUGGGUGUGGGUGUGCUGUGGGUGUCUGUGUGGGUGUGCUGUAGGUGUCUGUAGGUGUGGGUAUGCUGCACUCUUGCGGUCGCACUAGUGUGGAAUUCUCGGGUGUCAAGG
B11: ENSMUSG00000029028.20|Lrrc47 (ssRNA)
RNA: GGGAGUUCUACAGUCCGACGAUCGCUUCGAUAUCCGCAUGCUAUGUGGGUGUGCUGUAGGUGUCUGUGUGGGUGUGGGUGUGCUGUAGGUGUCUGUGUGGGUGUGGGUGUGCUAUAGGUAUCUGUGGGUGUGCUGUAGGUGUCUGUGUGGGUGUGCUGUAGGUGUCUGUGUAGGUGUGGGUGUGCUGUAGGUGUCUGUGUGGGUGUGCUAGGUGUCUGUAUAGGUGUGGGUGUGCUGUAGAUGUCUGUGUAGGUAUGGGUGUGCUGUAGAUCUUUGUAGGUGUAGGUAUGCUGUAGGUAUCUGCUCUUGCGGUCGCACUAGUGUGGAAUUCUCGGGUGUCAAGG

target: TDP-43 (Homo sapiens, UniProt Q13148 1-414); test: RNA Bind-n-Seq with designed 260-mer pool; 25 mM Tris-HCl, 150 mM KCl, 3 mM MgCl2, BSA (printed 500 mg/mL), 20 units/mL SUPERase IN; pH not stated; 500 nM RNA pool, 1 h, 4 C; TDP-43 5, 50, 500 nM; high values mean tight binding; conditions: protein: recombinant; tags: SBP (GST cleaved off with PreScission; pGEX-GST-SBP)
Outline: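 Binding (R) is the ratio of each oligo's mapped-read-normalized abundance in the bound fraction to its abundance in the input. To obtain it, SBP-tagged recombinant TDP-43 (5, 50 or 500 nM) on streptavidin beads was incubated with 500 nM of an in vitro-transcribed 260-nt 3′ UTR oligo pool for 1 h at 4 °C in 25 mM Tris-HCl, 150 mM KCl, 3 mM MgCl2, BSA and SUPERase IN. The RNA retained after washing was released with biotin, then reverse transcribed, amplified by PCR and sequenced.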

Chain of TDP-43 (Q13148 whole entry): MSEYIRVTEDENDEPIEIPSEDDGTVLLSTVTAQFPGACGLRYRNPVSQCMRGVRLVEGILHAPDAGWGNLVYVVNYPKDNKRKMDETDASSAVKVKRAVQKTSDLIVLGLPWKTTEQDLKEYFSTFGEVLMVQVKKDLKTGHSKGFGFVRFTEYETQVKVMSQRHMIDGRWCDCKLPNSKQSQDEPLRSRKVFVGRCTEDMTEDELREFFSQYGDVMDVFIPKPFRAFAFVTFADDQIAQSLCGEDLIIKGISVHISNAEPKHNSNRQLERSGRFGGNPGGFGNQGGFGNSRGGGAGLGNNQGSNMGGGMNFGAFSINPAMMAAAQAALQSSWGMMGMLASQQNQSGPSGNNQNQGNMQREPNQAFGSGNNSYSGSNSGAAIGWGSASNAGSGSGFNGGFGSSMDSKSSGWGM

Binder | binding signal
B1 | 0.423 R (bound/input frequency ratio)
B2 | 0.56 R (bound/input frequency ratio)
B3 | 5.32 R (bound/input frequency ratio)
B4 | 4.75 R (bound/input frequency ratio)
B5 | 7.46 R (bound/input frequency ratio)
B6 | 6.81 R (bound/input frequency ratio)
B7 | 6.13 R (bound/input frequency ratio)
B8 | 5.89 R (bound/input frequency ratio)
B9 | 6.68 R (bound/input frequency ratio)
B10 | 6.44 R (bound/input frequency ratio)
B11 | 5.01 R (bound/input frequency ratio)
